tim23-1 inh = tim23-1 yeast growth inhibition. 330,000 compounds, 1.3% hits. AID 463212. S. cerevisiae tim23-1 growth, BacTiter-Glo luminescence, 24 h. inhibition, % at 20 µM;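 active = growth inhibition of the mutant yeast at or above 50%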;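 also: temperature-sensitive mutant grown at 25 °C; plate controls were DMSO-treated mutant yeast for no effect and medium wells lacking yeast for full effect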
NLRP3 yeast inh = NALP3 inhibition in yeast. Yeast reconstituted NLRP3/ASC/caspase-1, beta-gal luminescence, 24 h. inhibition, % at 10 µM. 330,000 compounds, 0.39% hits. AID 2825;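 active = inhibition of 50% or more; inactive = inhibition below 50%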;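 also: plate controls were induced DMSO wells for no effect and uninduced yeast grown without galactose for full effect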
Yeast superoxide = caloric restriction mimetics inhibiting age-related superoxide in yeast. 330,000 compounds, 0.18% hits. S. cerevisiae aged cells, superoxide DHE fluorescence; stronger effect = lower value. superoxide response (% of plate mean), % at 10 µM;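 active = superoxide response under a set limit, about three screen SD below normal, cut at about 65% in these data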;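 also: yeast aged for seven days with compound at 30 °C before DHE staining; 100% = average MFI of all compound-treated wells on the plate with controls excluded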
tim10-1 inh = growth inhibitors of tim10-1 mutant yeast; S. cerevisiae tim10-1 ts strain growth, BacTiter-Glo, 24 h; inhibition, % at 20 µM; 330,000 compounds, 2.2% hits;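 active = inhibition of at least 40%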;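 also: mutant grown at 25 °C; 0% = DMSO wells with yeast and 100% = wells holding no yeast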
TIM10 inh = growth inhibitors of TIM10 yeast strain. S. cerevisiae TIM10 strain growth, BacTiter-Glo luminescence, 24 h. inhibition, % at 10 µM. 330,000 compounds, 1.4% hits. AID 463195;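 active = inhibition of 40% or more at the single tested concentration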;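 also: wild-type TIM10 isogenic control strain grown at permissive 25 °C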
tim23-1 conf = tim23-1 yeast growth inhibition, confirmed; AID 463218; shares compounds with tim23-1 inh; S. cerevisiae tim23-1 growth, BacTiter-Glo luminescence, 24 h; inhibition, % at 20 µM; 4,400 compounds, 83% hits;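 active = inhibition above about 39% in either of two replicate wells at 20 µM, limit read from the data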;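 also: temperature-sensitive tim23-1 mutant grown at 25 °C; 0% = DMSO wells with yeast and 100% = medium wells without yeast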
Numbers without * were called inactive; / = no result shown. In the library only some 3.8% were active in any assay of this set; here they are far more common.

SMILES | tim23-1 inh | NLRP3 yeast inh | Yeast superoxide | tim10-1 inh | TIM10 inh | tim23-1 conf
CC(C)(CNC(=O)c1cc([N+](=O)[O-])ccc1N1CCC(Cc2ccccc2)CC1)N1CCOCC1 | 45 | 25 | 67 | 38 | 36 | /
O=C(Nc1oc2ccccc2c(=O)c1-c1ccc(Br)cc1)c1ccco1 | 52* | 29 | 96 | 19 | 24 | 41*
Oc1ccc(Cl)cc1C1=NNC(c2ccc(Cl)cc2)C1 (stereo unspecified) | 50* | 5 | 112 | 33 | 32 | 50*
Oc1ccc(Cl)cc1C=Nc1ccc2c3c(cccc13)CC2 | 63* | 31 | 104 | 14 | 27 | 62*
CC(Cc1c[nH]c2ccccc12)C(=O)O (stereo unspecified) | -11 | 9 | 80 | -2 | -10 | /
O=c1cc(O)c2c(=O)n(-c3ccccc3)c3c(c2o1)CCCCCC3 | 25 | 11 | 96 | 10 | 15 | /
NC(=S)NNc1cccc(Cl)c1 | 60* | 20 | 88 | 21 | 13 | 61*
O=C(CCc1ccccc1)NC(=S)Nc1ccccc1Br | 50* | 23 | 107 | -9 | 29 | 32
O=C(COc1ccc(S(=O)(=O)N2CCCCC2)cc1)Nc1ccccc1F | 4 | 9 | 96 | 0 | 19 | /
O=S(=O)(c1ccc(Cl)cc1)N1CCC(O)(CN2CCN(Cc3ccccc3)CC2)CC1 | 10 | 26 | 96 | 2 | -3 | /
O=C1Nc2c(Br)cccc2C1=O | 17 | 7 | 99 | 12 | 5 | /
CN1CCCC(CN2c3ccccc3Sc3ccccc32)C1 (stereo unspecified) | -11 | 40 | 101 | 16 | 9 | /
C/C(=N\NC(=O)c1ccc(CN2CCOCC2)cc1)c1ccc(NC(=O)c2ccccc2)cc1 | -5 | 30 | 93 | -16 | -1 | /
COc1cccc(C(=O)Nc2ccccc2C(=O)N2CCCC2)c1 | 94* | 4 | 100 | 20 | 2 | 12
Cc1ccc2nc(-c3ccc(N)cc3)sc2c1 | 53* | 4 | 86 | 13 | 20 | 58*
Oc1ccccc1-c1cc(-c2ccccc2)n[nH]1 | 71* | 36 | 82 | -9 | 18 | 60*
Cc1ccc(OCC(=O)NC2CCSc3ccccc32)cc1 (stereo unspecified) | 19 | 25 | 91 | 19 | -4 | /
Oc1ccc(Nc2nc3ccccc3nc2Nc2ccc(O)cc2)cc1 | 8 | 10 | 104 | 21 | 7 | /
O=C(CCc1nnc2ccc(N3CCCC3)nn12)Nc1ccc(F)cc1F | 6 | 18 | 82 | 0 | 5 | /
Oc1ccc(Nc2ncnc3scc(-c4ccccc4)c23)cc1 | 9 | -10 | 103 | 17 | 0 | /
NC(=O)c1ccc(N=Cc2ccc([N+](=O)[O-])s2)cc1 | / | / | 84 | / | / | /
Cc1ccc(Nc2ccc3nonc3c2[N+](=O)[O-])cc1 | 7 | 4 | 89 | 12 | 14 | /
CCCCCCc1ccc(-c2ncc(N)cn2)cc1 | 53* | 32 | 81 | 39 | 4 | 41*
O=c1[nH]c(-c2ccco2)nc2sc3c(c12)CCCC3 | 50* | 4 | 106 | 32 | 28 | 48*
CCCOc1ccc(C(=O)C(CN2CCCC2)c2ccccc2)cc1 (stereo unspecified) | / | / | 78 | / | / | /
SMILES | tim23-1 inh | NLRP3 yeast inh | Yeast superoxide | tim10-1 inh | TIM10 inh | tim23-1 conf
Cc1sc2ncnc(N3CCCCC3)c2c1C | 39 | 19 | 100 | 19 | 5 | /
COC(=O)/C=C/c1ccc2c(c1)S(=O)(=O)N(Cc1ccc(OC)cc1)[C@H]2CC(=O)OC | 11 | 29 | 97 | 12 | 14 | /
CC(C)(C)c1ccc(NC(=O)c2ccsc2)cc1 | 56* | 41 | 90 | 24 | 25 | 48*
Oc1ccccc1-c1cc(-c2ccc(F)cc2)n[nH]1 | 68* | 20 | 127 | 39 | 25 | 61*
O=C(Nc1oc2ccc(Cl)cc2c(=O)c1-c1ccc(F)cc1)c1ccco1 | 53* | 3 | 101 | 29 | 18 | 46*
CCn1c(N2CCN(S(=O)(=O)c3ccc(OC)cc3)CC2)nc2ccccc21 | 59* | 11 | 97 | -12 | -12 | 44*
CCOC1(OCC)N=C(N)C2(C#N)C(c3cccc(C)c3)C12C#N (stereo unspecified) | 3 | -6 | 109 | 2 | 8 | /
Cc1ccccc1-c1nc2sc(C)c(C)c2c(=O)o1 | 12 | 14 | 118 | 3 | -22 | /
Cc1ccc(-c2nn(-c3ccccc3)cc2/C=N/O)cc1 | 59* | 28 | 112 | 30 | 15 | 38*
COc1cc(OC)cc(C(=O)Nc2ccc(Nc3ccccc3)cc2)c1 | 72* | 28 | 87 | -10 | 23 | 59*
CC(C)c1ccc(/C=C/C(=O)NC(=S)NN2CCOCC2)cc1 | 54* | 10 | 67 | 29 | 27 | 36
O=c1c2ccccc2nc(/C=C/c2cc(Br)ccc2O)n1CCCO | 20 | -4 | 125 | 33 | 21 | /
CCOC(=O)c1sc(=NC(=O)c2ccco2)n(C)c1C | 54* | 33 | 105 | 15 | 25 | 44*
CCOC(=O)c1sc(NC(=O)c2cccs2)cc1C | 55* | 25 | 104 | 21 | 34 | 78*
COc1cc(N=Nc2ccccc2C(=O)O)ccc1O | 16 | 33 | 104 | 19 | 18 | /
Cc1ccccc1[C@]1(C)ON(c2ccccc2C(F)(F)F)C1=O | 53* | 35 | 106 | 9 | 31 | 58*
COc1cc(C2Nc3cccc4cccc(c34)N2)cc(OC)c1O | 26 | 40 | 78 | 21 | 29 | /
CN(CC1CCCN(CCc2ccc(Cl)cc2)C1)C(=O)c1ccc2nc[nH]c2c1 (stereo unspecified) | 7 | 8 | 91 | -2 | 3 | /
COc1cc(SC)ccc1C(=O)Nc1ccc2c(c1)CCC2 | 51* | 19 | 130 | 30 | 5 | 39*
Cc1cc(N)n2nc(C)c(-c3ccc(Cl)cc3)c2n1 | 63* | 20 | 97 | 34 | 39 | 72*
O=C(CCCN1C(=O)/C(=C/c2ccccc2OC(F)F)SC1=S)Nc1cccnc1 | 51* | 24 | 98 | 16 | 24 | 52*
